{"source": "ChEMBL document CHEMBL1157539", "about": "“Thousands of chemical starting points for antimalarial lead identification” (Nature, 2010)", "data": [{"system": "Plasmodium falciparum", "test": "GSK_TCMDC: Inhibition of Plasmodium falciparum 3D7 in whole red blood cells, using parasite LDH activity as an index of growth. Test compounds present at 2uM", "type": "functional", "units": {"Inhibition": "%"}, "values": [{"smiles": "CCN(CCO)CCc1cccc(Nc2nccc(-c3c(-c4ccc(NC(=O)N(CC)CC)cc4)nn4ccccc34)n2)c1.Cl", "Inhibition": 100}, {"smiles": "COc1ccc2nccc([C@@H](O)CN3CCC(NCc4cc5oc(=O)n(C)c5cc4F)CC3)c2c1.O=C(O)C(=O)O", "Inhibition": 99}, {"smiles": "O=C(O)C(F)(F)F.c1cc(-c2ccc(CNCCCN3CCOCC3)cc2)cc(-c2nc3ccccc3[nH]2)c1", "Inhibition": 100}, {"smiles": "CCCCCCN1CCCN(Cc2ccc(C(=O)Nc3ccc(C)c(F)c3)cc2)CC1.O=C(O)C(F)(F)F", "Inhibition": 92}, {"smiles": "O=C(/C=C/c1ccc(Cl)c(Cl)c1)NCCCCCN1CCC(NC(=O)Nc2ccc3c(c2)OCO3)CC1", "Inhibition": 100}, {"smiles": "CCN(CCS(C)(=O)=O)Cc1ccc(-c2ccc3ncnc(Nc4ccc(OCc5cccc(F)c5)c(Cl)c4)c3c2)o1.Cc1ccc(S(=O)(=O)O)cc1", "Inhibition": 100}, {"smiles": "O=C(Nc1ccc(Br)cc1)Nc1ccc(Cn2ncc(N3CCCNCC3)c(Cl)c2=O)cc1.O=C(O)C(F)(F)F", "Inhibition": 87}, {"smiles": "CCCCCOc1ccc(C(O)C(CN2CCCCC2)c2ccccc2)cc1.Cl", "note": "(configuration not stated)", "Inhibition": 98}, {"smiles": "CC(C)Oc1cccc(-c2ccc(C(=O)NCC3CCCN(Cc4cccc(C(F)(F)F)c4)C3)s2)c1.O=C(O)C(F)(F)F", "note": "(configuration not stated)", "Inhibition": 91}, {"smiles": "Cl.N#Cc1ccc2c(c1)CCN(CCC1CCC(NC(=O)c3cc4cccc(Cl)c4[nH]3)CC1)CC2", "note": "(configuration not stated)", "Inhibition": 99}, {"smiles": "CC(Cc1ccc(COc2ccc(CC(CO)NCCc3cccc(Cl)c3)cc2)cc1)NCCc1cccc(Cl)c1.Cl", "note": "(configuration not stated)", "Inhibition": 100}, {"smiles": "O=C(Nc1ccc(Cl)cc1)Nc1cccc(CCNCc2ccccc2)c1.O=C(O)C(F)(F)F", "Inhibition": 100}]}]}
